Assay outcomes deposited in PubChem by Sanford-Burnham Center for Chemical Genomics.
Shown are actives, neighbours in structure and some others; about 4% of the full set was active somewhere.
CF NFkB inh: inhibitors of PAF-induced NF-kB signaling, primary screen, cell-based, GFP fluorescence, uHTS. 0.86% of 360,000 active. KKLEB NF-kB-GFP reporter, GFP fluorescence overnight. inhibition, % at 5 µM;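 active = at least 50% inhibition at 5 µM, scaled per plate between neutral and stimulator controls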;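 note: PAF is a Pseudomonas aeruginosa culture filtrate used as stimulus; plate controls were PAF-stimulated DMSO wells for no effect and unstimulated DMSO wells for full effect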
TWEAK Fn14 block: inhibitors of TWEAK-Fn14 signaling, primary screen, luciferase reporter cells, uHTS; TWEAK-stimulated Fn14 reporter cells, luciferase luminescence, 8 h; inhibition, % at 10 µM; 2% of 360,000 active; in the data active = inhibition above about 50%
HIF-2a inh: HIF-2a reporter inhibitors, primary screen, luminescence, 786-0 RCC cells. inhibition, % at 18.8 µM. AID 624352, 2012. 786-0 RCC cells HIF-2a reporter, luciferase luminescence, overnight. 0.72% of 360,000 active;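 active = inhibition of the luminescence signal of 40% or more relative to plate controls, in a single-dose primary screen at 18.75 µM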
Peg3 prom inh: Peg3 promoter-driven luciferase inhibitors, primary screen, cell-based, HeLa, luciferase luminescence. HeLa PEG-Prom luciferase reporter, overnight. inhibition, % at 20 µM. 1.7% of 360,000 active. AID 588405, 2011;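 active = inhibition of at least 50% at 20 µM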
KKLEB tox: cytotoxicity in KKLEB CF airway cells, primary screen, cytotoxicity control for CF NF-kB inhibitor project, cell-based, uHTS, fluorescence assay plates; KKLEB CF airway cells viability, ATPlite luminescence, overnight; stronger effect = lower value; cells stimulated with P. aeruginosa culture filtrate; activity change (cytotoxicity), % at 5 µM; 0.36% of 360,000 active;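 active = corrected activity change at or below -50% at 5 µM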
TROY signal inh: inhibitors of TROY-driven NF-kB signaling, primary screen, Q293 LMP1-TROYcd cells, NF-kB luciferase, uHTS; Q293 LMP1-TROYcd NF-kB luciferase reporter, 4 h; inhibition, % at 10 µM; 0.98% of 360,000 active; AID 1347056, 2019;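 active = compounds whose plate-normalised and pattern-corrected inhibition of the luciferase reporter signal at the single screening dose is 50% or more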
The depositor's hits bear a star.

SMILES | CF NFkB inh | TWEAK Fn14 block | HIF-2a inh | Peg3 prom inh | KKLEB tox | TROY signal inh
COc1ccc(-n2nc(C(=O)NCC(=O)NCCCN3CCOCC3)c3ccccc3c2=O)cc1OC | 12.7 | -3.0 | 4.0 | -0.1 | -76.3* | -7.2
C[C@H]1COC(=O)[C@@H](Cc2ccc(F)cc2)CC/C=C/C[C@@H](CC(=O)N(CCO)Cc2ccccc2)C(=O)N1 | -3.4 | 22.7 | 12.3 | 13.6 | 8.1 | -0.8
O=C(Cc1ccc(Br)cc1)NC1CCCc2ccccc21 (configuration not stated) | 0.0 | -20.2 | 3.4 | 18.2 | -5.0 | -4.1
O=c1c2ccccc2nc(COc2ccccc2)n1/N=C/c1cn[nH]c1-c1ccccc1 | 15.6 | 18.6 | -13.8 | 23.8 | -6.2 | -30.6
COc1cccc(C(=O)Nc2ccc(-c3nc4ccccc4o3)c(O)c2)c1 | -15.5 | 6.2 | -128.5 | -83.9 | -21.8 | 21.3
CN(c1ccccc1)S(=O)(=O)c1ccc(NC(=O)c2ccc(-c3ccccc3)cc2)cc1 | -12.1 | 54.1* | 7.6 | 13.4 | 12.4 | 35.5
COc1ccc2c(CC(=O)Nc3cccc(S(=O)(=O)N4CCOCC4)c3)coc2c1 | -27.6 | -12.8 | -26.9 | -17.5 | 4.8 | 1.6
O=c1c2c(nc3cc(-c4cccc(F)c4)[nH]n13)CCC2 | 9.7 | 42.7 | -132.4 | -149.9 | -4.3 | 10.5
COc1cc([C@@H]2c3cc4c(cc3[C@H](O)[C@H]3COC(=O)[C@H]23)OCO4)cc(OC)c1OC | 51.0* | -0.3 | 28.5 | -33.0 | -27.8 | 5.5
O=C(Nc1ccc(Cl)c(S(=O)(=O)N2CCOCC2)c1)c1cn2ccccc2n1 | 6.3 | -1.4 | -3.5 | -1.2 | 6.3 | -8.1
Cc1ccc(NC(=O)c2ccc(S(=O)(=O)N(C)c3ccccc3)cc2)cc1S(=O)(=O)N1CCOCC1 | 6.3 | 59.4* | 25.2 | 4.1 | 0.2 | 39.3
COc1ccc(-c2cn[nH]c2N)c(OC)c1 | 63.5* | 27.4 | 8.7 | 10.5 | -19.7 | 14.3
c1ccc(CNc2nc(-c3ccccc3)nc3ccccc23)cc1 | 5.3 | -50.6 | -1.6 | 14.8 | -5.5 | 12.1
COc1ccc(S(=O)(=O)N2CCCCCC2)cc1C(=O)N(C)CC(=O)Nc1ccc(F)cc1 | 11.4 | -1.9 | 1.7 | 4.0 | -6.5 | -5.2
Cc1ccn2c(NC3CCCCC3)c(-c3cccc(-c4cccc(Cl)c4)c3)nc2c1 | 18.4 | -11.4 | -12.7 | 55.7* | -8.9 | -51.7
COc1ccc(OC)c(N/C=C/C(=O)c2ccccc2)c1 | -17.3 | 100.7* | 63.0* | 73.2* | -88.4* | 80.7*
CC(=O)C1=C(C)OC(N)=C(C#N)C1c1cc2cc(C)c(C)cc2nc1Cl (configuration not stated) | 19.2 | 12.7 | -4.5 | 5.3 | -18.5 | -9.1
NC(Cc1ccccc1)c1csc(Nc2ccc(C(=O)c3ccccc3)cc2)n1 (configuration not stated) | 7.6 | -2.1 | 3.9 | 66.3* | -18.9 | 20.3
O=[N+]([O-])c1cc(S(=O)(=O)Nc2cccc(C(F)(F)F)c2)ccc1-n1nnc2ccccc21 | 23.4 | 13.6 | 8.9 | 38.3 | -1.7 | 57.8*
NC(N)=N/N=C/c1ccc(OCc2ccccc2)cc1 | -4.6 | 1.6 | -115.3 | 54.1* | -12.1 | -34.8
O=C(Cc1ccccn1)c1ccc(Cl)cc1 | -10.6 | -22.8 | -259.9 | -318.0 | 12.5 | -67.4
COc1ccc(C(=O)Oc2ccc3c(c2)OCO3)cc1OC | 3.7 | -15.9 | -45.1 | -130.8 | -4.6 | -33.8
Cc1ccc(C(NC(=O)N2CCCCC2)=C(Cl)Cl)cc1F | 4.6 | 11.4 | 0.0 | 53.0* | 6.2 | 7.9
CC(C)c1nnc(NC(=O)c2cccc(-n3cnnn3)c2)s1 | -8.3 | -10.3 | -22.9 | -11.1 | 4.1 | -16.0
O=[N+]([O-])c1ccc(N2CCCCC2)cc1NCCOc1ccccc1 | 15.3 | -10.9 | -85.8 | -39.6 | -23.8 | -27.2
Cc1ccc(NC(=O)CN(C)C(=O)c2ccc(OCc3cn4ccccc4n3)cc2)cc1 | -7.3 | -2.6 | -76.7 | -52.6 | -10.4 | -7.9
